For one sequence, binding signal results are on record in paper PMC7862700, “An all-to-all approach to the identification of sequence-specific readers for epigenetic DNA modifications on cytosine”.

Experiment in all cases: DAPPL (digital affinity profiling via proximity ligation, sequencing); 10 mM Tris-HCl pH 7.5, 50 mM NaCl, 1 mM DTT, 4% glycerol, room temperature, 30 min; GST-TFs on glutathione beads, 16-mer random dsDNA library, 0.1% formaldehyde crosslink after washing; high values mean tight binding
One experiment deals with T1, FLI1 (Homo sapiens, UniProt Q01543 1-452).
T1 sequence: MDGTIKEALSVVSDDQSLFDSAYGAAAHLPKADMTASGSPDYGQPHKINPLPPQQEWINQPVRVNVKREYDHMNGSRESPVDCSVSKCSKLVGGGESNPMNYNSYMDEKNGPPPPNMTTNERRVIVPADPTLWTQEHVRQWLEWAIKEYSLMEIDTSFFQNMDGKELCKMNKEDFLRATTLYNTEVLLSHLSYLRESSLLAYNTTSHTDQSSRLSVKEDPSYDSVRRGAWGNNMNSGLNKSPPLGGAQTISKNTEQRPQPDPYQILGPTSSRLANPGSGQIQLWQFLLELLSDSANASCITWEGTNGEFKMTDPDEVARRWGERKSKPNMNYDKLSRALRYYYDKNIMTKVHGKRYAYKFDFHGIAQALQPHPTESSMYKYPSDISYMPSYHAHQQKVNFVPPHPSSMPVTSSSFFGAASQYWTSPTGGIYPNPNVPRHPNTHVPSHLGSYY
Conditions: protein: recombinant; tags: N-terminal GST; dsDNA, one strand shown. The essentials: (§1)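 Pools were built from human transcription factors expressed in yeast as GST fusions, captured on glutathione beads and DNA-barcoded, along with a tag-only sample. Incubation with 200 nmole of a 16-mer random double-stranded DNA library lasted 30 min at room temperature in Tris/NaCl/DTT/glycerol buffer, and was followed by washing, 0.1% formaldehyde crosslinking, proximity ligation, PCR amplification and Illumina NextSeq500 sequencing. Binding signal is the quotient of each hexamer's read frequency for a factor and its frequency for the tag-only sample.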

A further experiment addresses T2, ELK1 (Homo sapiens, UniProt P19419 1-428).
T2 sequence: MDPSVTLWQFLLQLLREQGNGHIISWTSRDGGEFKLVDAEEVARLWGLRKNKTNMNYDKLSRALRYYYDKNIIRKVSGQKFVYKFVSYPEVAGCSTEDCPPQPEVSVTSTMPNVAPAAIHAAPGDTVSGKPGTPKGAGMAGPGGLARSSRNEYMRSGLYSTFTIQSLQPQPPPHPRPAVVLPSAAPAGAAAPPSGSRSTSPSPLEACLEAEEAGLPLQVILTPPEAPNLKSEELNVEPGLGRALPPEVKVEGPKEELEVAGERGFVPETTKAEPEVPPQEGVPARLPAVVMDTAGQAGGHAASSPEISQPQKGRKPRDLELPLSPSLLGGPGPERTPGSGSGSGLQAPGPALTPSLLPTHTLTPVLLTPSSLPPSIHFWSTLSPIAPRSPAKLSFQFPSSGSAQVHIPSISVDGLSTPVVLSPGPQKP
As to conditions: protein: recombinant; tags: N-terminal GST; dsDNA, one strand shown. In outline:
as §1

The target in a further experiment is T3, GABPA (Homo sapiens, UniProt Q06546 1-454).
T3 sequence: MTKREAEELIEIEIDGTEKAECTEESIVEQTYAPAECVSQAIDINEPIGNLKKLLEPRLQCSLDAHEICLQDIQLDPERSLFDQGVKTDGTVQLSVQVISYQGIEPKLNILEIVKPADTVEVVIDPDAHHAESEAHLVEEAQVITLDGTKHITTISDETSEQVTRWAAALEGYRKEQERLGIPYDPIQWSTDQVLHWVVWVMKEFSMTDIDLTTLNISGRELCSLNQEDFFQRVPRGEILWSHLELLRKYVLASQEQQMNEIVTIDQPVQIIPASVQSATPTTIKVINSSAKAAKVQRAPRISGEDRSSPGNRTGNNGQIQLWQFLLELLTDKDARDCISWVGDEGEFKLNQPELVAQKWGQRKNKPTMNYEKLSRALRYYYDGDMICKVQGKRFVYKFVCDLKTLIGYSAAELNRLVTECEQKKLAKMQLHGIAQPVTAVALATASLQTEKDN
As to conditions: protein: recombinant; tags: N-terminal GST; dsDNA, one strand shown. In outline:
as §1

For a further experiment, the target named is T4, ERG (Homo sapiens, UniProt P11308 1-479).
T4 sequence: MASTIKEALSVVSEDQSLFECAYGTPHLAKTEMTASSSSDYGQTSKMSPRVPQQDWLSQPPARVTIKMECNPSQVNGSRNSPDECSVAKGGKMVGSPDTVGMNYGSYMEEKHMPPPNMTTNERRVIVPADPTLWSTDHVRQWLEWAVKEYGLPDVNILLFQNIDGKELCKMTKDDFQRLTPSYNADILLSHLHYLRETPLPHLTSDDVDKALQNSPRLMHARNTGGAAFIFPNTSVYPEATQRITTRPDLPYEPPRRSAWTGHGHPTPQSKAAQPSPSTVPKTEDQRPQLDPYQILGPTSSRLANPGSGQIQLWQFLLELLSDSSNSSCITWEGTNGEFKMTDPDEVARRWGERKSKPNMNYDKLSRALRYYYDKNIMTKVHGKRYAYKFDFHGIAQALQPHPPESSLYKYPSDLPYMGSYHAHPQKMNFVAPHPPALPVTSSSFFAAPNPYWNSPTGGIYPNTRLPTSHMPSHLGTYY
Conditions: protein: recombinant; tags: N-terminal GST; dsDNA, one strand shown. In outline:
as §1

The next experiment deals with ELF1 (Homo sapiens, UniProt P32519 1-619). As to conditions: protein: recombinant; tags: N-terminal GST; dsDNA, one strand shown. In outline:
as §1

The target of the next experiment is T5, EHF (Homo sapiens, UniProt Q9NZC4 1-300).
T5 sequence: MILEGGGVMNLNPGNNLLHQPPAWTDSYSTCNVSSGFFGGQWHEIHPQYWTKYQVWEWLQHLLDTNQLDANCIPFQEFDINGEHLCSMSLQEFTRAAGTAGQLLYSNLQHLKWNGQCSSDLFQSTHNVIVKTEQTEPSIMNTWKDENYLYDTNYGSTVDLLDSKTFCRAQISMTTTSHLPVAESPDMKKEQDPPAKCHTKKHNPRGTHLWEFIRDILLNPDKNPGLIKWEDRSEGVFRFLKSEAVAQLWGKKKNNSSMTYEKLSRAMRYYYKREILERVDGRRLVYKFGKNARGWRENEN
As to conditions: protein: recombinant; tags: N-terminal GST; dsDNA, one strand shown. In outline:
as §1

In another experiment the target is SPI1 (Homo sapiens, UniProt P17947 1-270). Conditions: protein: recombinant; tags: N-terminal GST; dsDNA, one strand shown. The essentials:
as §1

A further experiment concerns the target SPIB (Homo sapiens, UniProt Q01892 1-262). Conditions: protein: recombinant; tags: N-terminal GST; dsDNA, one strand shown. In outline: as §1
The target of the next experiment is T6, ELK3 (Homo sapiens, UniProt P41970 1-407).
T6 sequence: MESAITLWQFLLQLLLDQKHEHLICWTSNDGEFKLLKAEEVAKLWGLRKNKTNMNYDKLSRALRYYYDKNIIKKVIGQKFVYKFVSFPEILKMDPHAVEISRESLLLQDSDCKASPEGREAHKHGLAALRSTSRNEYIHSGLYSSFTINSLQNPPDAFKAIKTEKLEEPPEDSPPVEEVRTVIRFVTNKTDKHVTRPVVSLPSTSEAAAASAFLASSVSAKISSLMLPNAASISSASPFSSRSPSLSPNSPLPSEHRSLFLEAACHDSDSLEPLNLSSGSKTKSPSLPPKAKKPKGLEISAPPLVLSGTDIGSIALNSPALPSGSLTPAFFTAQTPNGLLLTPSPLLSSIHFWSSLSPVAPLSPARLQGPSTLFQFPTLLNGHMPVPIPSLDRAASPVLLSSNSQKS
As to conditions: protein: recombinant; tags: N-terminal GST; dsDNA, one strand shown. In outline:
as §1

In the next experiment the target is T7, FEV (Homo sapiens, UniProt Q99581 1-238).
T7 sequence: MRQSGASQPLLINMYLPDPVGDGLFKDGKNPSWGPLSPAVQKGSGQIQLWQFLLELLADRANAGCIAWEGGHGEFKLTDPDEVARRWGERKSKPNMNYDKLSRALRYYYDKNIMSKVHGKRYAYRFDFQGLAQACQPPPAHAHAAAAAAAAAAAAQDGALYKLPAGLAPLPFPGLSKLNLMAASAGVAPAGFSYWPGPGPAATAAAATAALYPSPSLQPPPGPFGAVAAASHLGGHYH
As to conditions: protein: recombinant; tags: N-terminal GST; dsDNA, one strand shown. The essentials:
as §1

A further experiment deals with ETV5 (Homo sapiens, UniProt P41161 1-510). Conditions: protein: recombinant; tags: N-terminal GST; dsDNA, one strand shown. In outline:
as §1

In a further experiment the target is HSF1 (Homo sapiens, UniProt Q00613 1-529). As to conditions: protein: recombinant; tags: N-terminal GST; chain copies: 3; dsDNA, one strand shown. The essentials:
as §1

The target in another experiment is T8, SPIC (Homo sapiens, UniProt Q8N5J4 1-248).
T8 sequence: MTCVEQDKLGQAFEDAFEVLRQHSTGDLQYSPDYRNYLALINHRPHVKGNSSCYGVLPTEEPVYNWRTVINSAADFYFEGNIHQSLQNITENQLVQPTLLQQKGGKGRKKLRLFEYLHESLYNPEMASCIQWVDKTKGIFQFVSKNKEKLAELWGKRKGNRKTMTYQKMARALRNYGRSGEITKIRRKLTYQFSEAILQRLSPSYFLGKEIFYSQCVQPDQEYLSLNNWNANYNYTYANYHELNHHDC
As to conditions: protein: recombinant; tags: N-terminal GST; dsDNA, one strand shown. The essentials: as §1

The target in a further experiment is ELF4 (Homo sapiens, UniProt Q99607 1-663). As to conditions: protein: recombinant; tags: N-terminal GST; dsDNA, one strand shown. The essentials:
as §1

A further experiment concerns the target T9, ELK4 (Homo sapiens, UniProt P28324-2 1-405).
T9 sequence: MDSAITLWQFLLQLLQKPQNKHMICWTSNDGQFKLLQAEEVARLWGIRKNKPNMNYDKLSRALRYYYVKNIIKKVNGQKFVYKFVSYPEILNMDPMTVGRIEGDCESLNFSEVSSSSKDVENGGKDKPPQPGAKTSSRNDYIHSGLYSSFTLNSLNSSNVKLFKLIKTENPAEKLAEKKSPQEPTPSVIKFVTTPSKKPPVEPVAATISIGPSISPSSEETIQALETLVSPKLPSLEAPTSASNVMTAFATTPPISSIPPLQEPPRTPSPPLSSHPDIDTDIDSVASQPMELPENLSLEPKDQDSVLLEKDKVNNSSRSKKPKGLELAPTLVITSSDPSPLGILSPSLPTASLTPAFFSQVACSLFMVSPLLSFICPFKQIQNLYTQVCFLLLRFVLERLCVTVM
As to conditions: protein: recombinant; tags: N-terminal GST; dsDNA, one strand shown. In outline: as §1

The target of the next experiment is T10, ETV2 (Homo sapiens, UniProt O00321 1-342).
T10 sequence: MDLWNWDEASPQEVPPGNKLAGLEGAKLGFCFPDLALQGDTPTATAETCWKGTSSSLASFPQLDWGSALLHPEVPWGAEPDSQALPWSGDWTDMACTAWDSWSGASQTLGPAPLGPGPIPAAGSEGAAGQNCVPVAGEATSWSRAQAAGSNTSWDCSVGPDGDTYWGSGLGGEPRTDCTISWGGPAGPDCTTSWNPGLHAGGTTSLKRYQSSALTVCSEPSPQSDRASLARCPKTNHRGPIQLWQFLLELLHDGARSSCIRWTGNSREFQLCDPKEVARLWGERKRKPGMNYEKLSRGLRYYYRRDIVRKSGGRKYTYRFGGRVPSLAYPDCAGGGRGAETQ
As to conditions: protein: recombinant; tags: N-terminal GST; dsDNA, one strand shown. In outline: as §1

The next experiment concerns the target T11, ELF3 (Homo sapiens, UniProt P78545 1-371).
T11 sequence: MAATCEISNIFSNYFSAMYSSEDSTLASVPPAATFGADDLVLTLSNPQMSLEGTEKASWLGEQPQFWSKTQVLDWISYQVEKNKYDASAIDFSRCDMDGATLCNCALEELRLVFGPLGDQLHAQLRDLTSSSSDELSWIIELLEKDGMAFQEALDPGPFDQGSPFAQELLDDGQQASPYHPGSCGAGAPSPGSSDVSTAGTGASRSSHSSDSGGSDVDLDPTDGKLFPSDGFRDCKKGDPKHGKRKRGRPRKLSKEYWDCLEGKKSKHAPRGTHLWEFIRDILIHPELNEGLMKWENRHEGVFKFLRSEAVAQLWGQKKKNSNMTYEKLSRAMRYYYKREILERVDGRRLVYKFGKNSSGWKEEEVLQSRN
As to conditions: protein: recombinant; tags: N-terminal GST; dsDNA, one strand shown. The essentials: as §1

For the next experiment, the target named is ETV1 (Homo sapiens, UniProt P50549 1-477). As to conditions: protein: recombinant; tags: N-terminal GST; dsDNA, one strand shown. The essentials:
as §1

ELF4, sequence (Q99607 whole entry): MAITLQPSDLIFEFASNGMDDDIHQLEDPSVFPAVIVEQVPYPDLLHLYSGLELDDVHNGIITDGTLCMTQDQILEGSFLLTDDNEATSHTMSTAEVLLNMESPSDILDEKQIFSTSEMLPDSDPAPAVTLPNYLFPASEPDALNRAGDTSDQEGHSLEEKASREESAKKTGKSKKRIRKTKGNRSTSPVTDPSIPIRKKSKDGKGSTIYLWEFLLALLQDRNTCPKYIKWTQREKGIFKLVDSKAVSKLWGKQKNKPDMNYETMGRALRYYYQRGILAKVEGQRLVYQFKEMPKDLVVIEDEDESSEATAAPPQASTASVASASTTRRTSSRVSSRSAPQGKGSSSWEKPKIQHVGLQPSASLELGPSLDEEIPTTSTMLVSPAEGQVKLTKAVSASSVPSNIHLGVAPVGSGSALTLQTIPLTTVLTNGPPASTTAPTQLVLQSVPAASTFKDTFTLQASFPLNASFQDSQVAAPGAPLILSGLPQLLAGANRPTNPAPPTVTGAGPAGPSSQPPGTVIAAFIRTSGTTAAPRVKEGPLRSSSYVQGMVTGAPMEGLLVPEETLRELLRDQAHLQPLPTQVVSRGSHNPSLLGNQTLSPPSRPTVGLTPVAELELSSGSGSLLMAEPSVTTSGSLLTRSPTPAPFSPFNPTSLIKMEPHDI
ELF1, sequence (P32519 whole entry): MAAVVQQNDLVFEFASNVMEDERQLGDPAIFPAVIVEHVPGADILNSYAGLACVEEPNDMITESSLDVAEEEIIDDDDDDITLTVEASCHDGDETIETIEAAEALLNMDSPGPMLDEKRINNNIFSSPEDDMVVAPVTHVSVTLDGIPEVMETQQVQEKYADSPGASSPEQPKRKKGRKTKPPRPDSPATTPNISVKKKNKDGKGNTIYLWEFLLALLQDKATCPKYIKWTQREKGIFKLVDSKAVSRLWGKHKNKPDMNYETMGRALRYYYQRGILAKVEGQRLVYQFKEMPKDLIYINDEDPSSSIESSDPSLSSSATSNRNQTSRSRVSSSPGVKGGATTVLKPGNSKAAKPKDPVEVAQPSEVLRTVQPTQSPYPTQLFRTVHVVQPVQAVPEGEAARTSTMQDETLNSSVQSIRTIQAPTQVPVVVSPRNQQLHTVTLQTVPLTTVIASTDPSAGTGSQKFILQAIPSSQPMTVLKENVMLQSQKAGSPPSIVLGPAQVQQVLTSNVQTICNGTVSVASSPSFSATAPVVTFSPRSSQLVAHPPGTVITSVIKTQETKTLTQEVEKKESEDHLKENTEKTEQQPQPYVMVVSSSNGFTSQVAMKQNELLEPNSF
ETV5, sequence (P41161 whole entry): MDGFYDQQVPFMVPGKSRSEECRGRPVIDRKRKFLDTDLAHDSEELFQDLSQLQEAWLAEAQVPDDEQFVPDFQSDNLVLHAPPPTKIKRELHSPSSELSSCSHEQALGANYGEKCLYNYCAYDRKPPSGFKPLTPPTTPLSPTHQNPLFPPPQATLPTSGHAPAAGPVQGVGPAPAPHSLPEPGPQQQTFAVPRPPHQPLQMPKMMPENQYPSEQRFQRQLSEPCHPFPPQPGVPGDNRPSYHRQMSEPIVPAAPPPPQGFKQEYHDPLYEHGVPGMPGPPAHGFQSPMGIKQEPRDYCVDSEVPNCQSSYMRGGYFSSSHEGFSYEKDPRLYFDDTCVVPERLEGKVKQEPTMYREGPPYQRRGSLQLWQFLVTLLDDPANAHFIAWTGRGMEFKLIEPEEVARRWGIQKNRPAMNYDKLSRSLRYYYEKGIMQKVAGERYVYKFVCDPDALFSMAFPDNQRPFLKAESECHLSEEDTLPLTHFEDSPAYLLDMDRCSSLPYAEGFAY
ETV1, sequence (P50549 whole entry): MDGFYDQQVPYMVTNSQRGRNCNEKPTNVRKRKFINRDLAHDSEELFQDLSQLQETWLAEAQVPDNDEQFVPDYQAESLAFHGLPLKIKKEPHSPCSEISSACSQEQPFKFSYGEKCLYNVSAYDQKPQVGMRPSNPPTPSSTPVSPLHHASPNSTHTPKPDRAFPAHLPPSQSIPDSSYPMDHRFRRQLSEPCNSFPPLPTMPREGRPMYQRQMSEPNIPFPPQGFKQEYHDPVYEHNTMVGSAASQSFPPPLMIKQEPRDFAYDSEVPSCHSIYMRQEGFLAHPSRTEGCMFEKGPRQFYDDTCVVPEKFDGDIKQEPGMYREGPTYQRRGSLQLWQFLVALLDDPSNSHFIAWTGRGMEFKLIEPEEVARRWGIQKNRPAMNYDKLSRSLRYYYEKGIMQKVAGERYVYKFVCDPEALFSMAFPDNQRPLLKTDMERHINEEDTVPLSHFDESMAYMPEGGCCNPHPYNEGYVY
HSF1, sequence (Q00613 whole entry): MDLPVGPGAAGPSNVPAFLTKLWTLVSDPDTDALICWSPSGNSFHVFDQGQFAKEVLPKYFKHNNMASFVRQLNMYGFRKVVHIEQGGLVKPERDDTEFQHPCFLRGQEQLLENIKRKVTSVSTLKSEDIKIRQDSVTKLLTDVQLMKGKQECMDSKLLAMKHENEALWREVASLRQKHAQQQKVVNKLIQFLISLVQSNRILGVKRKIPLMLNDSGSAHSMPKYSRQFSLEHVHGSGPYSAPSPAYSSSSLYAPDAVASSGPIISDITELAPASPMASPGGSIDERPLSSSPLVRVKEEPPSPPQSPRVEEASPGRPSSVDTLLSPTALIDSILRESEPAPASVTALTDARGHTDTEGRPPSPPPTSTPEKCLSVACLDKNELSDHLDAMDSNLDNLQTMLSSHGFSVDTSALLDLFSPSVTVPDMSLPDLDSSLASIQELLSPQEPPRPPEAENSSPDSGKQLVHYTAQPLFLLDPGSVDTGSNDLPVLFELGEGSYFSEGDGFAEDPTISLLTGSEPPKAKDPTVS
SPIB, sequence (Q01892 whole entry): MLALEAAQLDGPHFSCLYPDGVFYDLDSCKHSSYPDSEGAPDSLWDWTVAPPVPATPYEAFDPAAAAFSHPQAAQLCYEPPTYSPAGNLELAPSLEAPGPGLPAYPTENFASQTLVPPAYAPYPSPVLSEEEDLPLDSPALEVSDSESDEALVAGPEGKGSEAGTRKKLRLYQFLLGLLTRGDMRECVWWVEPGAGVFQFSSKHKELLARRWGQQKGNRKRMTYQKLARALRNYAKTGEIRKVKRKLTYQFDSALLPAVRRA

For AACAGC, the binding signal in the experiment with FLI1 was 1.1 fold enrichment (6-mer frequency, TF over GST control); in the experiment with ELK1, 1.1 fold enrichment (6-mer frequency, TF over GST control); with GABPA, 1.17 fold enrichment (6-mer frequency, TF over GST control); in the experiment with ERG, 1.13 fold enrichment (6-mer frequency, TF over GST control); with ELF1, 1.12 fold enrichment (6-mer frequency, TF over GST control); with EHF it was 1.16 fold enrichment (6-mer frequency, TF over GST control). The binding signal was 1.11 fold enrichment (6-mer frequency, TF over GST control) in the experiment with SPI1; 1.13 fold enrichment (6-mer frequency, TF over GST control) in the experiment with SPIB; 1.17 fold enrichment (6-mer frequency, TF over GST control) with ELK3; 1.14 fold enrichment (6-mer frequency, TF over GST control) with FEV; 1.09 fold enrichment (6-mer frequency, TF over GST control) in the experiment with ETV5; 1 fold enrichment (6-mer frequency, TF over GST control) in the experiment with HSF1. The binding signal in the experiment with SPIC was 1.05 fold enrichment (6-mer frequency, TF over GST control); with ELF4, 1.15 fold enrichment (6-mer frequency, TF over GST control); with ELK4, 1.2 fold enrichment (6-mer frequency, TF over GST control); with ETV2, 1.12 fold enrichment (6-mer frequency, TF over GST control); with ELF3, 1.1 fold enrichment (6-mer frequency, TF over GST control); with ETV1 it was 1.11 fold enrichment (6-mer frequency, TF over GST control).
